PostGolgi yeast: growth inhibition of a yeast mutant, post-Golgi transport screen. post-Golgi transport phenotypic cell assay. inhibition, % at 10 µM. 98,000 compounds, 0.9% hits. AID 739;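 further: yeast cells grown in 1536-well plates; yeast grown about 18 h at 30C before absorbance read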
CYP2C19 act: increases human CYP2C19 enzyme activity | P33261 | recombinant CYP2C19, luciferin-H EGE luminescence; hits give high values; 0 = fully inhibited enzyme, 1 = untreated enzyme | activation factor at 5 µM | 96,000 tested, under 10 active;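 active means activation factor of at least 2 at 5 µM in the primary screen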;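 further: 0 = wells with 2.5 mM tranylcypromine and 1 = vehicle-only wells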
CYP2C19 inh: human CYP2C19 inhibition | P33261 | CYP2C19 Supersomes, luciferin-H EGE luminescence, 30 min | inhibition, % at 5 µM | 96,000 compounds, 21% hits | AID 778;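 active means CYP2C19 inhibition above a set limit at 5 µM in the primary screen, cut at about 50% in these data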;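 further: plate controls were negative control wells for no effect and 2.5 mM tranylcypromine positive control for full effect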
PostGolgi ctrl: inhibits growth of the yeast control strain; AID 738; efflux-deficient yeast background strain, growth absorbance A615, 16 h; inhibition, % at 10 µM; 98,000 compounds, 5% hits
CYP2C9 inh: human CYP2C9 inhibition; P11712; CYP2C9 Supersomes, luciferin-H conversion, luminescence; inhibition, % at 5 µM; 96,000 compounds, 20% hits;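 active means blocking of liver enzyme CYP2C9 beyond about 50% at 5 µM, limit read from the data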
Target sequence (P11712 whole entry, looked up): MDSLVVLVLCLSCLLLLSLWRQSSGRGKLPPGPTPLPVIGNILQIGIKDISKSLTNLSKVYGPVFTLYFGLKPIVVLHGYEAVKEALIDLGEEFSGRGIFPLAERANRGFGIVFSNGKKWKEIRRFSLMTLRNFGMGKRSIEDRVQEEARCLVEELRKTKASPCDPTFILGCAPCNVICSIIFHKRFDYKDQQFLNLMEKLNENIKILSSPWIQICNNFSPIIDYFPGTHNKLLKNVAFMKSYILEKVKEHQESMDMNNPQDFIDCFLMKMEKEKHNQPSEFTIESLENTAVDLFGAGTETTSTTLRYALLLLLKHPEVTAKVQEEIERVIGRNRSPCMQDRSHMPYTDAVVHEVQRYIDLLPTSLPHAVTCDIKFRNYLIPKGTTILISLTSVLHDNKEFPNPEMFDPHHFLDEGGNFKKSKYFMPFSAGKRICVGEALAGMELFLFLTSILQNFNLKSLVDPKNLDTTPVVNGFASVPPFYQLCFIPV
CYP2C9 activ: CYP2C9 (human) activation. AID 1024. activation factor at 5 µM. recombinant CYP2C9, luciferin-H conversion, luminescence; hits give high values; factor 1 = untreated enzyme, 0 = blocked. 96,000 compounds, 1.4% hits;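 active means activation factor of 2 or more for CYP2C9 at a 5 µM dose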;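 further: 0 = sulfaphenazole-blocked wells and 1 = vehicle-only wells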
* marks the source's active call; other numbers are inactive results; . = not tested or not shown. Only some compounds are listed: those with a hit (about 32% of all), similar ones and a draw of the others. Unless noted, no stated cut-off is given here; in the data, active means inhibition above about 30%; inactive means the rest.

SMILES	PostGolgi yeast	CYP2C19 act	CYP2C19 inh	PostGolgi ctrl	CYP2C9 inh	CYP2C9 activ
COc1cc(OC)c(NC(=O)CCc2nc(-c3cccs3)no2)cc1Cl	2	0.1	92*	8	62*	0.4
O=C(Cn1cnc2c(nnn2-c2cccc(Cl)c2)c1=O)N1CCCC1	-5	0.9	10	2	-67	1.7
CSCCC(NC(=O)c1ccc(Cl)cc1)C(=O)NC(C)(C)C (stereo not drawn)	1	0.6	44	6	62*	0.4
CCCCNC(=O)CN1C(=O)NC2(CCCc3ccccc32)C1=O (stereo not drawn)	0	1.1	-6	13	68*	0.3
O=C(NCC1CCCO1)c1ccc(NC(=O)C2C3C=CC(C3)C2C(=O)O)cc1 (stereo not drawn)	-4	1	1	0	8	0.9
COC(=O)CNC(c1ccccc1)c1cc(C)ccc1NC(=O)CNC(=O)OCc1ccccc1 (stereo not drawn)	1	0.2	82*	21	94*	0.1
CCOC(=O)N1CCC(N(CCOC)C(=O)Nc2ccc(Cl)c(Cl)c2)CC1	-3	0.6	40	64*	15	0.8
CN(CC(=O)NCCN1CCN(Cc2ccccc2)CC1)S(=O)(=O)c1cccc2nsnc12	-3	1.1	-6	4	-5	1.1
COc1cc(OC)cc(C(=O)n2cnnc2N)c1	12	0.9	11	6	3	1
CCOC(=O)c1[nH]c2ccc(F)cc2c1NC(=O)Nc1ccccc1OC	-8	1.2	-17	-3	-9	1.1
CC(C)C1O/C(=N/C(=O)Nc2ccc(Cl)c(Cl)c2)NC1=O (stereo not drawn)	98*	0.9	7	92*	7	0.9
CC1CCC(C(C)C)C(OC(=O)CSc2nnc(N)s2)C1 (stereo not drawn)	4	0.3	66*	32*	40	0.6
Cc1ccc(C(=O)/C=C/c2ccccc2)o1	-1	0.3	69*	7	57*	0.4
COc1ccc(CCNc2cc(=O)[nH]c(N)n2)cc1	-1	1	3	19	-14	1.1
CCCOc1ccc(C(=O)NNC(=S)NC(=O)c2cc(-c3ccc(Cl)cc3)nc3ccccc23)cc1	-2	0.9	8	10	50*	0.5
Cc1nn(Cc2ccc(Cl)cc2)c(C)c1NC(=O)c1cc(-c2ccco2)on1	-4	0.8	18	10	8	0.9
COc1cccc(C2=NOC(C(=O)NCCN3CCOCC3)C2)c1 (stereo not drawn)	-10	1.1	-6	20	3	1
CN1CCN(C(=O)Cn2c(=O)oc3cc(S(=O)(=O)NCc4ccccc4)ccc32)CC1	2	0.9	13	8	50*	0.5
COCC(=O)N(C)C1(c2nnnn2CCOC(=O)Nc2cccc3ccccc23)CCCC1	-2	0.6	41	-2	20	0.8
COc1ccc(CN2CCN(c3ccccn3)CC2)c(OC)c1	-5	0.5	46	0	16	0.8
COc1ccccc1NS(=O)(=O)c1ccc(C(=O)OCC(=O)NCc2ccco2)cc1	13	0.2	84*	-2	85*	0.2
Cn1c(=O)c2c(nc(Br)n2Cc2c(F)cccc2Cl)n(C)c1=O	.	0.8	20	.	3	1
Cc1cccc(C(=O)/C=C2/c3ccccc3CC(C)(C)N2C)c1	14	0.1	87*	24	85*	0.1
CCOc1cc(CNCCO)cc(Br)c1OCc1ccc(Cl)cc1	1	0.2	78*	27	14	0.9
CCCCSc1nnc([C@@H](NC(=O)OC(C)(C)C)C(C)C)o1	4	0.5	50*	11	44	0.6
SMILES	PostGolgi yeast	CYP2C19 act	CYP2C19 inh	PostGolgi ctrl	CYP2C9 inh	CYP2C9 activ
Cc1nc2cc(-c3ccccc3)nn2c(C)c1CCC(=O)N1CCN(c2ccccc2)CC1	0	0.6	36	45*	13	0.9
Cc1ccc(C)c(N2CCN(C(=O)c3cn(C)c4ccc(S(=O)(=O)N(C)C)cc4c3=O)CC2)c1	-4	0.6	38	3	3	1
Cc1cc(NC(=O)CSc2nc3c(sc4ccccc43)c(=O)n2CCc2ccccc2)n[nH]1	-7	0.1	94*	14	36	0.6
CCC(C)(C)n1nnnc1C(CC(C)C)N1CCC(C(N)=O)CC1 (stereo not drawn)	-2	1	-2	12	17	0.8
N#Cc1cc(-c2ccccc2)cnc1Cl	3	0.9	11	-5	-1	1
CCCC(=O)c1cc(-c2nc3ccccc3n2C)n(C)c1	3	0.8	19	10	27	0.7
O=C1C2C3C=CC(C3)C2C(=O)N1Cc1cccnc1 (stereo not drawn)	3	1.1	-6	7	3	1
COc1ccccc1-c1cc(C(F)(F)F)nc(N2CCCC2)n1	6	1.2	-17	-1	-27	1.3
Cc1ccc(CNc2oc(C)nc2C#N)cc1	11	0.7	32	18	4	1
CCc1cccc(CC)c1NC(=O)CSc1nc2ccc(N3C(=O)C4C5C=CC(C5)C4C3=O)cc2s1 (stereo not drawn)	-12	0.7	35	30*	30	0.7
CCC(C)(C)NC(=O)C(c1cccn1C)N(C(=O)Cn1nnc2ccccc21)c1ccc(F)cc1 (stereo not drawn)	-2	1	5	12	5	0.9
COc1ccccc1C(=O)Nc1c2c(nn1-c1cccc(C)c1C)CS(=O)(=O)C2	13	1	-2	11	-8	1.1
COc1ccccc1N1CCN(C(=O)C(C)N(c2ccccc2)S(C)(=O)=O)CC1 (stereo not drawn)	-2	1	0	4	8	0.9
C=CCn1c(N)c(C(=O)Nc2ccccc2)c2nc3ccccc3nc21	10	1.1	-7	37*	-6	1.1
COC(=O)c1cn(-c2ccccc2)nc1-c1ccncc1	-4	0.6	37	-2	22	0.8
CCOc1ccccc1N1CCN(S(=O)(=O)c2ccc(Cl)s2)CC1	-4	0.5	45	25	46	0.5
CSc1nsc(SCC(=O)Nc2ccc3c(c2)OCCO3)n1	0	0.1	88*	2	82*	0.2
C[C@@H]1C[C@H](Nc2ccccc2)c2ccccc2N1C(=O)c1cccnc1	1	0.2	84*	30	38	0.6
Cc1cccc(NC(=O)c2ccc(NS(=O)(=O)c3c(C)noc3C)cc2)c1	20	1	4	-2	40	0.6
CCC(C)(C)NC(=O)CN(C(=O)CCC(=O)Nc1cc(C)ccn1)c1ccc2c(c1)OCO2	12	0.4	58*	1	50*	0.5
COc1ccccc1OCC(=O)Sc1ccc(C)cc1	-14	0.7	31	8	19	0.8
CCOC(=O)c1c(C)oc2c(CN3CCN(C)CC3)c(Br)c(OC)c(O)c12	-1	1	3	5	9	0.9
O=C(Cc1c(O)c2ccccc2[nH]c1=O)NC1CCCCCCC1	-4	0.9	9	8	11	0.9
CC(Sc1nnc2ccccn12)C(=O)Nc1ccc(Cl)cn1 (stereo not drawn)	-7	0.5	46	4	8	0.9

Source: PubChem (several laboratories)
